Measurements: the supplement of paper PMC7801607

Legend:
CHO = experiment: % viability of CHO cells (MTT); higher = less toxic; settings: 48 h
Method in brief: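 For 48 h, attached CHO cells (10^6 cells/well, 200 µL, seeded the night before) were kept in fresh medium carrying compound at 2 or 20 µM. A colorimetric tetrazolium (MTT) assay then gave survival as percent viability versus untreated cells.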

HepG2-A16-CD81 = experiment: % inhibition of HepG2 viability (CellTiter-Glo); higher = more toxic; settings: 5 µM
[1] = system: Plasmodium falciparum NF54 stage IV/V gametocytes; experiment: % inhibition of gametocyte viability (PrestoBlue); higher = more inhibition; settings: 48 h
Method in brief: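 Stage IV/V NF54 gametocytes at 2% gametocytaemia and 5% haematocrit (100 µL/well) were treated with compound at 1 or 5 µM and incubated for 48 h at 37 °C under stationary, hypoxic conditions. PrestoBlue (10 µL) was then added for 2 h, and fluorescence at 612 nm was read on 70 µL of transferred supernatant. Percent inhibition of gametocyte viability was normalised to vehicle and kill controls within one run.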

[2] = system: Plasmodium falciparum NF54 asexual blood stage; experiment: % inhibition of asexual blood stage proliferation (pLDH); higher = more inhibition; settings: 72 h
Method in brief: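 Plasmodium falciparum NF54 ring-stage cultures (1% haematocrit, 2% parasitaemia) were incubated with compound at 2 or 20 µM for 72 h at 37 °C under 4% CO2, 3% O2 and 93% N2. Survival was read at 620 nm with the parasite lactate dehydrogenase assay. Results were reported as percent inhibition of asexual proliferation relative to controls.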

[3] = system: Plasmodium falciparum NF54 stage IV/V gametocytes; experiment: % inhibition of gametocyte viability (ATP bioluminescence); higher = more inhibition; settings: 24 h
Method in brief: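 Stage IV/V NF54 gametocytes from density gradients (30,000 per well, 96-well plates) were incubated with compound at 1 or 5 µM for 24 h at 37 °C. A single run supplied percent inhibition of gametocyte viability, based on ATP measured with Promega BacTiter Glo and normalised to control wells.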

[4] = system: Plasmodium falciparum NF54 stage IV/V gametocytes; experiment: % inhibition of gametocyte viability (luciferase reporter); higher = more inhibition; settings: 48 h
Method in brief: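 Percent inhibition came from luminescence and was normalised to controls in a single run. Gametocytes (stage IV/V, NF54-Pfs16-GFP-Luc line, 2% gametocytaemia, 2% haematocrit) were treated with compound at 1 or 5 µM and incubated for 48 h at 37 °C without agitation under hypoxia. Readings used 30 µL lysate with 30 µL Promega luciferin substrate on a GloMax-Multi+ reader, integrating for 10 s.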

[5] = system: Plasmodium berghei ANKA liver stage in HepG2-A16-CD81; experiment: % inhibition of liver stage parasite viability (luciferase); higher = more inhibition; settings: 5 µM; 48 h
Description: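 Single-concentration screen of the MMV Pandemic Response Box. P. falciparum NF54 asexual blood stages: pLDH assay, 72 h at 37 °C, 2 and 20 µM, n=2. Stage IV/V gametocytes (NF54): luciferase reporter (NF54-Pfs16-GFP-Luc, 48 h), ATP bioluminescence (24 h) and PrestoBlue (48 h) at 1 and 5 µM, n=1. P. berghei liver stage (luciferase in HepG2-A16-CD81, 48 h post infection) at 5 µM, n=4. All normalised to DMSO and kill controls as % inhibition.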
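For % inhibition of HepG2 viability (CellTiter-Glo) in this document: HepG2-A16-CD81 hepatoma cells plated as in the liver-stage assay but without sporozoites, with DMSO wells as negative and 25 µM puromycin as positive control.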

Compound	% viability of CHO cells (CHO; 2 µM) [%]	% viability of CHO cells (CHO; 20 µM) [%]	% inhibition of HepG2 viability (HepG2-A16-CD81) [%]	% inhibition of gametocyte viability ([1]; 1 µM) [%]	% inhibition of gametocyte viability ([1]; 5 µM) [%]	% inhibition of asexual blood stage proliferation ([2]; 2 µM) [%]	% inhibition of asexual blood stage proliferation ([2]; 20 µM) [%]	% inhibition of gametocyte viability ([3]; 1 µM) [%]	% inhibition of gametocyte viability ([3]; 5 µM) [%]	% inhibition of gametocyte viability ([4]; 1 µM) [%]	% inhibition of gametocyte viability ([4]; 5 µM) [%]	% inhibition of liver stage parasite viability [5] [%]
CCc1cc(CCCOc2c(C)cc(-c3noc(C(F)(F)F)n3)cc2C)on1	92.1	110	-0.702	< 0	< 0	40.1	94.3	7.22	9.64	8.61	13.1	28.7
OC[C@@H]1CC[C@H](n2cnc3c(O)ncnc32)O1	119	114	-1.26	1.35	4.95	47.1	26.7	< 0	< 0	0.0967	< 0	18.8
NC1C2CC3CC(C2)CC1C3 (stereo not drawn)	78.9	70.3	-1.51	21.5	18.1	76.1	43.4	6.86	5.87	9.54	9.98	9.47
O=C(NC1CCCc2c1[nH]c1ccc(Cl)cc21)c1ccccn1 (stereo not drawn)	96.3	102	20.7	< 0	6.95	20.6	37.5	< 0	< 0	< 0	< 0	2.22
Nc1nnc(-c2ccc(Cl)cc2)s1	84.5	88.7	-0.915	5.08	< 0	13.1	23.9	< 0	< 0	< 0	< 0	26.2
O=[N+]([O-])c1cn2c(n1)OC[C@@H](OCc1ccc(OC(F)(F)F)cc1)C2	92.7	84.4	10.7	< 0	< 0	0.354	10.1	< 0	< 0	< 0	3.32	31.5
O=S(=O)(NCB(O)O)c1cc2c(Cl)ccc(Cl)c2s1	91.2	59.2	30.9	22.6	27.1	-17.5	-8.49	< 0	< 0	< 0	< 0	-37.4
CC(C)=CCC/C(C)=C/CNCCNC1C2CC3CC(C2)CC1C3 (stereo not drawn)	93.3	65.4	17.1	51.3	89.7	11.7	93	78	90.8	< 0	42.1	21.8
O=C(Cc1ccccc1F)Nc1nc2ccccc2[nH]1	104	87.3	7.61	5.47	21.8	37.1	29.8	< 0	< 0	< 0	< 0	-7.69
COc1ccc2cc3[n+](cc2c1OCCN(CCn1cncn1)Cc1ccc(F)cc1F)CCc1cc2c(cc1-3)OCO2	89.4	74.2	22.1	< 0	< 0	78.3	84.3	< 0	30.9	< 0	10.3	2.84
CC(C)n1cnc2c(NCc3ccccc3)nc(NCc3ccccc3)nc21	104	58.3	7.56	< 0	< 0	45.5	60.5	< 0	< 0	< 0	< 0	17.1
CC(N)C(=O)NC(CCCCN)C(=O)NC(CCCNC(=N)N)C(=O)NC(Cc1c[nH]cn1)C(=O)NC(Cc1c[nH]cn1)C(=O)NCC(=O)NC(Cc1ccc(O)cc1)C(=O)NC(CCCCN)C(=O)NC(CCCNC(=N)N)C(=O)NC(CCCCN)C(=O)NC(Cc1ccccc1)C(=O)NC(Cc1c[nH]cn1)C(N)=O (stereo not drawn)	105	102	-0.769	< 0	14.3	10.1	17.2	< 0	< 0	< 0	< 0	26.4
O=C(/C(=C/c1ccc(Cl)cc1Cl)n1ccnc1)c1ccc(Cl)cc1	108	113	-2.24	38.5	85.8	56.2	75.6	40.3	86.2	80.5	99.8	26.7
CC(=O)Oc1ccccc1C(=O)Nc1ncc([N+](=O)[O-])s1	91.3	111	3.62	14.9	28.5	14.2	71.2	10.5	5	0.222	17.6	65.9
CCc1cc(Cc2cnc(N)nc2N)cc2c1N(C)CCC2C (stereo not drawn)	96.1	110	7.88	< 0	< 0	16.7	95.1	< 0	< 0	< 0	< 0	7.3
CC(=O)N1c2ccccc2NC2=C(C(=O)CC(C)(C)C2)C1c1ccc(OCc2ccccc2)cc1 (stereo not drawn)	119	85.5	-5.09	27.1	24.2	-13.1	76.9	1.11	3.14	9.92	< 0	27.4
CCOc1ccc(C(=O)NCCc2ccccc2)cc1	119	77.8	1.88	31.4	70.5	34	76.1	6.61	< 0	< 0	64.1	-19.9
CC(C)(C)c1cccc(-c2nc3cc(C(=N)N)ccc3[nH]2)c1O	98.4	106	-1.3	< 0	41.8	21.4	79.9	0.668	3.93	< 0	14.8	26.2
O=C(/C=C/n1cnc(-c2cc(C(F)(F)F)cc(C(F)(F)F)c2)n1)NNc1cnccn1	102	103	-11.2	11.2	-0.3	-23.5	56.5	0.272	< 0	0.0379	< 0	11.6
